# Where “and” joins values, the source holds several entries; their conditions need not be identical. Equal entries are not always repeated. Results filed as inconclusive are left out. Entries that show only a call come without a potency. Some structures have more than one record in an assay (separate samples or runs), and their calls can disagree. Calls of active or inactive are those of the source. Calls come from the whole dose curve; as a rule, active = well fitted curve in the direction sought with a large enough effect; inconclusive = small, poorly fitted or top-dose-only effect, or another doubt; inactive = no such curve, though single readings can be large; an effect the other way counts as inactive or inconclusive.
# Columns and labels:
# [1] = qHTS Screen of the MIPE 4.0 Collection Against Ewings Sarcoma (TC71) (AID 1259253); note: nearly all actives have a fitted effect of over 40% in size; note: potency is the fitted concentration of half-maximal effect
# Outline: (§1)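 Cells plated in serum-containing RPMI (5% FBS) and treated with compound dilutions for 48 h. Readout luminescent viability; normalization relied on vehicle (no inhibition) and media-only columns (full inhibition).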
# [2] = qHTS Screen of the MIPE 4.0 Collection Against Ewings Sarcoma (EW8) (AID 1259255); note: nearly all actives have a fitted effect of over 35% in size; note: potency is the fitted concentration of half-maximal effect
# Outline: as §1
# [3] = Identifying Small Molecule Inhibitors of Pancreatic Cancer Stem Cells (SN12C, Adherent) (AID 1259358);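 note: cell survival measured after 48 h of compound exposure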
# Outline: (§2)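 Pre-formed 14-day tumor spheroids or adherent cells dosed and incubated 48 h, 37C, 5% CO2. Viability assessed by CellTiter-Glo.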
# [4] = Identifying Small Molecule Inhibitors of Pancreatic Cancer Stem Cells (A278, Adherent) (AID 1259361);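 note: viability read after 48 h compound exposure; nearly all actives have a fitted effect of over 35% in size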
# Outline: as §2
# [5] = P-glycoprotein substrates identified in KB-3-1 adenocarcinoma cell line, qHTS therapeutic library screen (AID 1346986); note: nearly all actives have a fitted effect of over 60% in size
# Outline: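 Viability read by CellTiter-Glo after 72 h compound exposure in dose-response of KB-3-1 and KB-8-5-11 (P-gp-high) cells. Hits needed AC50 < 10 uM, >50% maximum response and curve class -1.1 to -2.4. Cherry-picks retested ± tariquidar, including pcDNA/MDR-19 HEK-293 pair.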
# [6] = P-glycoprotein substrates identified in KB-8-5-11 adenocarcinoma cell line, qHTS therapeutic library screen (AID 1346987); note: nearly all actives have a fitted effect of over 65% in size; note: potency is the fitted concentration of half-maximal effect
# Outline: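 Luminescence from CellTiter-Glo, read 5 min after addition, quantified survival of KB-8-5-11 (P-gp-overexpressing) cells exposed to compounds for 72 h. AC50 was derived from concentration-response curves.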
# [7] = NS1 protein of Zika virus - qHTS assay to identify small molecule inhibitors in human HEK 293 cells (AID 1347053); note: nearly all actives have a fitted effect of over 55% in size; note: potency is the fitted concentration of half-maximal effect
# Outline: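 Compound-treated (1 h pre-infection) HEK 293 cells infected with ZIKV MR766, MOI = 0.5; after 24 h at 37 C, NS1 read by TR-FRET; data normalized to uninfected and infected controls.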
# [8] = qHTS Screen of the MIPE 4.0 Collection Against Ewings Sarcoma (TC32) (AID 1259256); note: nearly all actives have a fitted effect of over 45% in size; note: potency is the fitted concentration of half-maximal effect
# Outline: as §1
# [9] = qHTS assay to identify small molecule inhibitors of chordoma cells - UCH-2 (AID 1259356); note: series mostly up to about 46 µM
# [10] = Identifying Small Molecule Inhibitors of Pancreatic Cancer Stem Cells (Panc1, Adherent) (AID 1259362); details: Potency: viability;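 note: compound exposure lasted 48 h before the viability read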
# Outline: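 Endpoint: ATP-based luminescence, 48 h drug exposure. Bortezomib at 9.2 uM final as full-kill control; DMSO vehicle as negative control; activity normalized between vehicle and cell-free wells.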
compound,measurement,setting,value
CCC=CC[C@H]1C(=O)CC[C@@H]1CC(=O)OC,Potency,[1],16.6 µM (active)
same,Potency,[2],inactive
same,Potency,[3],inactive
same,IC50 (viability decrease),[4],inactive
same,Potency,[5],inactive
same,Potency,[6],inactive
same,Potency,[7],inactive
Cc1nc(C(=O)NCC(=O)O)c(O)c2ccc(Oc3ccccc3)cc12,Potency,[1],inactive
same,Potency,[2],inactive
same,Potency,[8],inactive
same,Potency,[6],inactive
same,Potency,[7],inactive
CNC(=O)[C@H](Cc1ccccc1)NC(=O)[C@H](CC(C)C)[C@H](CSc1cccs1)C(=O)NO,Potency,[1],5.9 µM (active)
same,Potency,[2],inactive
same,Potency,[8],inactive
same,Potency,[6],inactive
same,Potency,[7],inactive
COC(=O)N1CCN(Cc2cccc(NC(=O)Nc3ccc(C)nc3)c2F)CC1,Potency,[1],8.33 µM (active)
same,Potency,[2],inactive
same,Potency,[8],inactive
same,Potency,[6],inactive
same,Potency,[7],inactive
Cc1ccc2c(c1)C(=O)[C@]1(O)CCN(c3ccccc3)C1=N2,Potency,[1],18.7 µM (active)
same,Potency,[2],18.7 µM (active)
same,Potency,[8],inactive
same,Potency,[7],inactive
O=C1NC(=O)C(=Cc2ccc(-c3ccc(F)cc3O)o2)S1,Potency,[1],23.5 µM (active)
same,Potency,[2],18.7 µM (active)
same,Potency,[8],23.5 µM (active)
same,Potency,[7],inactive
COc1ccc2nc3cc(Cl)ccc3c(Nc3cc(CN4CCCC4)c(O)c(CN4CCCC4)c3)c2n1,Potency,[1],14.8 µM (active)
same,Potency,[2],26.4 µM (active)
same,Potency,[8],16.6 µM (active)
same,Potency,[7],inactive
CC[C@H](CC#N)OC(=O)N[C@@H](C)c1cccc(NC(=O)Nc2ccc(-c3cnco3)c(OC)c2)c1,Potency,[1],0.469 µM (active)
same,Potency,[2],0.469 µM (active)
same,Potency,[8],0.469 µM (active)
same,Potency,[6],5.9 µM (active) and 5.8 µM (active)
same,Potency,[7],0.235 µM (active)
O=C(O)C1=CO[C@@H](O[C@@H]2O[C@H](CO)[C@H](O)[C@H](O)[C@H]2O)[C@@H]2C(CO)=CC[C@H]12,Potency,[1],16.6 µM (active)
same,Potency,[2],inactive
same,Potency,[8],inactive
same,Potency,[6],inactive
same,Potency,[7],inactive
CCC(=C(c1ccc(O)cc1)c1ccc(OCCNC)cc1)c1ccccc1,Potency,[1],20.9 µM (active)
same,Potency,[2],26.4 µM (active)
same,Potency,[8],23.5 µM (active)
same,Potency,[7],inactive
CN[C@@H]1[C@@H](O)[C@@H](O[C@@H]2[C@@H](O)[C@H](O[C@H]3O[C@H](CN)[C@@H](O)[C@H](O)[C@@H]3O)[C@@H](N)C[C@@H]2NC(=O)[C@@H](O)CN)OC[C@]1(C)O,Potency,[1],inactive
same,Potency,[2],inactive
same,Potency,[8],inactive
same,Potency,[6],inactive
same,Potency,[7],inactive
CCNC(=O)CCCC=CC[C@@H]1[C@H](C=CC(O)CCc2ccccc2)[C@@H](O)C[C@@H]1O (stereo partly specified),Potency,[1],inactive
same,Potency,[2],23.5 µM (active)
same,Potency,[8],inactive
same,Potency,[6],inactive
same,Potency,[7],inactive
NS(=O)(=O)c1cc(Cl)c(Cl)c(S(N)(=O)=O)c1,Potency,[1],inactive
same,Potency,[2],inactive
same,outcome,[9],inactive
same,Potency,[6],inactive
same,Potency,[7],inactive
CN1c2ccccc2C(=O)N2CCc3c([nH]c4ccccc34)C21 (stereo unspecified),Potency,[1],23.5 µM (active)
same,Potency,[2],inactive
same,Potency,[8],14.8 µM (active)
same,Potency,[6],inactive and 1.84 µM (active)
same,Potency,[7],inactive
Cc1ccc(C2=Nc3ccc(Cl)cc3OC2)cc1,Potency,[1],4.69 µM (active)
same,Potency,[2],16.6 µM (active)
same,Potency,[6],inactive
OC(c1cc(C(F)(F)F)nc2c(C(F)(F)F)cccc12)C1CCCCN1 (stereo unspecified),Potency,[1],20.9 µM (active)
same,Potency,[2],20.9 µM (active)
same,Potency,[8],26.4 µM (active)
same,Potency,[7],10.5 µM (active)
CCCCC(C=O)NC(=O)C(CC(C)C)NC(=O)OCc1ccccc1 (stereo unspecified),Potency,[1],inactive
same,Potency,[2],11.8 µM (active)
same,Potency,[8],inactive
same,Potency,[7],inactive
CN[C@@H](C)[C@H]1[C@H](O)C[C@@]2(C)[C@@H]3CC[C@H]4C(C)(C)[C@@H](NC)CC[C@@]45C[C@@]35CC[C@]12C,Potency,[1],inactive
same,Potency,[2],inactive
same,outcome,[5],inactive [at 9.29 µM]
same,Potency,[6],inactive
same,Potency,[7],inactive
COc1cc([C@H]2Oc3cc([C@H]4Oc5cc(O)cc(O)c5C(=O)[C@H]4O)ccc3O[C@H]2CO)ccc1O,Potency,[1],14.8 µM (active)
same,Potency,[2],9.35 µM (active)
same,Potency,[8],16.6 µM (active)
same,Potency,[6],inactive
same,Potency,[7],inactive
CC[C@H](NC(=O)[C@H](C)NC)C(=O)N1C[C@@H](O)C[C@H]1Cc1c(-c2[nH]c3cc(F)ccc3c2C[C@H]2C[C@H](O)CN2C(=O)[C@H](CC)NC(=O)[C@H](C)NC)[nH]c2cc(F)ccc12,Potency,[1],inactive
same,Potency,[2],inactive
same,Potency,[5],inactive
same,Potency,[6],inactive
COc1ccc2c(c1)CC[C@H]1[C@@H]2CC[C@]2(C)[C@@H](NCCCCCCN3C(=O)C=CC3=O)CC[C@H]12,Potency,[1],16.6 µM (active)
same,Potency,[2],inactive
same,IC50 (viability decrease),[4],20.9 µM (active)
same,Potency,[10],inactive
same,Potency,[6],inactive
C[C@@H]1CCO[C@H]2Cn3cc(C(=O)NCc4ccc(F)cc4F)c(=O)c(O)c3C(=O)N12,Potency,[1],13.2 µM (active)
same,Potency,[2],20.9 µM (active)
same,Potency,[6],inactive
